# Compound activity (PubChem BioAssay)
# AMA1-RON2 inh = inhibitors of Plasmodium falciparum AMA1-RON2 interaction; AlphaScreen AMA1-biotinylated RON2 peptide binding; Potency, µM (series often up to 58.2 µM), without a hit: top-dose activity change, negative = inhibition, usual class: inhibitors; hit rate 0.2% among 360,000; active = well fitted inhibition curve with a large enough effect; inconclusive = small, poorly fitted or top-dose-only effect; inactive = no such curve, though single readings can be large or run the other way;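 also: potency is read from the fitted curve at half-maximal effect; 0% = vehicle wells and -100% = peptide control; nearly all actives have a fitted effect of over 45% in size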
#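 AMA1 (3D7) with his tag at 25 nM final met compounds first, then biotinylated RON2 peptide at 25 nM; detection used donor plus acceptor beads, 10 µg/mL apiece, read by AlphaScreen after 30 min at room temperature.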
# Cycloheximide cs = counter-screen for Shiga toxin inhibitors: cycloheximide protein synthesis inhibition | max response, % | cell reporter, cycloheximide protein synthesis inhibition counterscreen | hit rate 12% among 300,000 | AID 2314; in the data active = max response mostly above about 13%, no sharp cut-off; inactive = mostly below about 14%; also: read at 38.3 µM for the half of the compounds with a filed dose; 0% is about no effect
# Shiga inhibitor = inhibitors of Shiga toxin in Vero cells. Vero cells, Shiga toxin protein synthesis inhibition reporter. inhibition, % at 38.7 µM. hit rate 9.2% among 290,000. AID 2315; in the data active = inhibition mostly above about 28%, no sharp cut-off; inactive = mostly below about 43%; also: 0% is about no effect
# MARV entry inh = blocks Marburg virus binding to or entry into cells; Marburg virus pseudotyped entry inhibition, cell reporter; Potency, µM (series often up to 37.8 µM), inactives show at the highest dose activity change, negative = inhibition, hits mostly inhibitors; hit rate 1.8% among 300,000; calls by dose curve; tested in HEK293 cells; also: potency is read from the fitted curve at half-maximal effect; % is scaled to controls: 0 for no effect and ±100 for the full control effect
# Lassa entry inh = inhibitors of Lassa virus binding or cell entry; Lassa virus pseudotype entry inhibition, cell reporter; hit rate 1.2% among 300,000; Potency, µM (titrated, usually from 37.9 µM), for the others: at the highest dose activity change, negative = inhibition, actives largely listed as inhibitors; AID 540256; calls by dose curve; tested in HEK293 cells; also: potency is read from the fitted curve at half-maximal effect; % is scaled to controls: 0 for no effect and ±100 for the full control effect; nearly all actives have a fitted effect of over 50% in size
# * marks the source's active call; other numbers are inactive results; ? = inconclusive; · = no result given; + = active, no number; [ ] = remark or other dose. This is one part of a sample in which hits are shown more often than they occur.
SMILES,AMA1-RON2 inh,Cycloheximide cs,Shiga inhibitor,MARV entry inh,Lassa entry inh
CNc1nnc(-c2ccc(C)cc2)c2ccccc12,0%,-1,-27,22%[46.1 µM],7.9µM*
COc1ccc(CNC(=O)c2cccs2)cc1,-4%,4,23,-2%,-10%
Cc1sc(NC(=O)COc2ccccc2)c(C#N)c1C,-2%,41*,96*,?,-22%[46.1 µM]
C#CC[C@@]1(C(=O)OC)C=C[C@@H](C)[C@H](c2ccccc2Br)N1C(=O)C(F)(F)F,·,·,·,-2%[14.2 µM],·
Cc1ccc2cc(C#N)c(SCc3nnc(-c4ccccc4[N+](=O)[O-])o3)nc2c1,-4%,1,-11,?,3%
Cc1occc1C(=O)N/N=C/C=C/c1ccc(N(C)C)cc1,72%,53*,79*,·,·
N=c1c2c(-c3ccccc3)c(-c3ccccc3)n(Cc3ccco3)c2ncn1CCCN1CCOCC1,-10%,-5,16,7.1µM*,-8%
C/C(=N\NC(=O)CCc1ccccc1)C1C(=O)c2ccccc2C1=O,7%,24*,67*,?,?
O=c1[nH]c(Nc2nc3ccccc3o2)nc2c1CCCC2,27%,39*,76*,6.5µM*,5.2µM*
c1cncc(-c2nc(NCCCN3CCOCC3)c3c4c(sc3n2)CCC4)c1,-7%,7,-4,10µM*,?
Cn1c(SCc2nc(-c3ccccc3)no2)nnc1-c1ccco1,-6%,1,16,15%,12%
CC(C)C(=O)NC(=S)NCC(=O)c1ccccc1,4%,29*,26,-1%,16%
COc1ccccc1Nc1nc(-c2cccnc2)cs1,-10%,34*,36*,-22%,4%
COC(=O)[C@@]1(Cc2ccc(F)cc2)[C@H]2c3cc(C(=O)N(C)C)n(Cc4ccc(OC)c(OC)c4)c3C[C@H]2CN1C(=O)c1ccccc1,-19%,-4,-7,?,?
CC(=O)NC(=O)c1ccc(-c2ccc(Cl)cc2)o1,-9%,25*,17*,?,?
S=C(NCCc1c[nH]c2ccccc12)NC1CCCC1,?,23*,37,-10%[46.1 µM],5%[46.1 µM]
Cc1ccc(NC(=S)NC(=O)c2ccccc2)cc1NC(=S)NC(=O)c1ccccc1,53%,24*,54*,·,·
CCc1cccc(C)c1NC(=O)C1CCN(c2nnc(C)c3c(C)n(-c4ccccc4)nc23)CC1,·,·,·,·,9%[46.1 µM]
N/C(=N/OC(=O)c1ccccc1F)c1nonc1N,5%,35*,64*,·,·
COCC(C)NC(=O)CCc1nnc(C2(c3ccc(Cl)cc3)CCC2)o1 (stereo not given),5%,30*,41*,·,·
O=C(CC(Sc1ccccc1)c1cccs1)c1ccco1 (stereo not given),-3%,26*,57*,-4%,-3%
O=C(Nc1ccc(SC(F)F)cc1)c1ccc2nccnc2c1,11%,46*,41*,?,9%
Cc1ccc2nc(Cl)c(/C=N/Nc3ccc(C(=O)O)cc3)cc2c1,-5%,32*,36,·,·
O=C(Nc1ccc(F)cc1)c1cncs1,-6%,-2,-9,-2%,1%
CCCCCCCC=CC1=CC2(C)CC1(C)C(CCCCCCC)CC2=O (stereo not given),·,·,·,17%[14.2 µM],·
SMILES,AMA1-RON2 inh,Cycloheximide cs,Shiga inhibitor,MARV entry inh,Lassa entry inh
CC1=C(C(=O)Nc2ccccc2)C(c2ccco2)C(C#N)=C(SCC(=O)Nc2cccc(C)c2C)N1 (stereo not given),-3%,1,27,?,10%
CCOc1ccc2nc(NC(=O)c3cnc(C)cn3)sc2c1,100%,18*,24,-23%,-22%
Cc1sc(NC(=O)c2ccccc2F)c(CN2CCCCC2)c1C,-22%,50*,127*,-2%,26%
C/C(=N\NC(=O)c1cccc(S(=O)(=O)Nc2ccccc2Cl)c1)c1ccco1,41%,2,2,-1%,0%
COc1ccc(N=c2cc(-c3ccc(OC)cc3)oc3ccccc23)cc1,13µM*,0,10,-12%,?
CC(=O)Nc1ccc2c(c1)C(=O)N(c1ccc(C)cc1)C2=O,-7%,51*,+,9%,3%
Cc1ccc(C(=O)O/N=C(\N)c2cccc([N+](=O)[O-])c2)cc1,-9%,39*,69*,0%,?
O=C(O)CSc1nc2ccccc2o1,2%,30*,78,?,12%
COc1ccc(NC(=O)C(NC(=O)Cc2cccs2)c2ccc(OC)cc2)cc1 (stereo not given),·,·,·,26%[46.1 µM],?
CC(C)COc1ccc(C(=O)N[C@@H](CC(C)C)C(=O)O)cc1,·,·,·,27%,·
NC(=O)c1c(NC(=O)c2ccncc2)sc2c1CCCC2,13%,22*,95*,·,·
CCN(CC)c1ccc(CN(C(=O)c2cc(=O)c3ccccc3o2)C2CCS(=O)(=O)C2)cc1 (stereo not given),·,·,·,0%[46.1 µM],-9%[46.1 µM]
COc1ccc(Cn2c(O)c(/C=N/NC(=O)c3ccccc3)c(=O)[nH]c2=O)cc1,47%,37*,75*,·,·
O=C(N/N=C/C=C/c1ccccc1)c1ccccc1Br,68%,26*,41,-1%,0%
CCC(=O)N1CCc2cc(S(=O)(=O)CCC(=O)Nc3ccc(OC)c(OC)c3)ccc21,-7%,4,-4,5%,4%
CS(=O)(=O)c1ccc2nc(NC(=O)Nc3ccc(Cl)c(Cl)c3)sc2c1,-3%,-2,12,-12%,-2%
Cc1cc(C)cc(-n2ncc3c2CCCC3NC(=O)CN2CCCC2=O)c1 (stereo not given),2%,11,16,·,·
CN(C)c1ccc(C(=O)NCC2CCCO2)cc1 (stereo not given),33%,43*,64*,?,?
Cc1cc(/C=N/NC(=O)c2cccc(F)c2)c(C)n1-c1ccccc1,61%,25,50,·,·
Cc1cccc(-c2nc3c4ccccc4nc(NCc4ccccc4Cl)n3n2)c1,·,·,·,11%[46.1 µM],·
Cn1c(SCC(N)=O)nnc1-c1ccccc1,10%,-5,-14,26%,12%
COc1ccc(NC(=O)C2Cc3c(-c4ccc5c(c4)OCO5)ccnc3O2)cc1 (stereo not given),-24%,·,·,·,·
N#Cc1c(N)nc(N2CCCC2)c(C#N)c1-c1ccc(Cl)cc1,2%,-1,-6,-6%,?
C=CCC1(CC=C)CCCN1C(=O)C1CCC(=O)N(CCc2ccc(OC)cc2)C1 (stereo not given),-5%,53*,78*,·,·
Cc1cccc(C(=O)Nc2nnc(-c3ccc(C(C)(C)C)cc3)s2)c1,-7%,19*,46,-29%,?
SMILES,AMA1-RON2 inh,Cycloheximide cs,Shiga inhibitor,MARV entry inh,Lassa entry inh
CCN(c1ccccc1)c1nnc(NC(=O)Nc2ccc(C)cc2)s1,·,·,·,7%[46.1 µM],?
CCC1CN(C(=O)N2CCC(C(=O)NCCc3ccc(OC)cc3OC)CC2)c2cc(C)ccc2O1 (stereo not given),·,·,·,·,-18%[46.1 µM]
CCCN(CCC)CCCNC(=O)c1cc2c(=O)n(C)c3ccccc3c2s1,·,·,·,?,5%[46.1 µM]
Cc1ccc(Nc2ncnc3sccc23)c(C)c1,-18%,15*,62*,-10%,?
CCOc1ccc(OC(=O)c2cccnc2)cc1,15%,7,51,-12%,-15%
Cc1ccc(S(=O)(=O)N2C(c3ccccc3)CC(=O)C3CN(S(=O)(=O)c4ccc(Cl)cc4)C(c4ccccc4)CC32)cc1 (stereo not given),-7%,·,·,·,·
CC1(C)CC(=O)C=C(c2n[nH]nc2-c2ccccc2)C1,-4%,·,·,·,·
CCOc1ccc(CNC(=O)C2Cc3cc(S(=O)(=O)N4CCCCCC4)ccc3N2C(C)=O)cc1 (stereo not given),·,·,·,-19%[46.1 µM],-28%[46.1 µM]
CCC/C(=N\NC(=O)c1cccc(C)c1)c1ccccc1,87%,56*,59*,0%,?
Cc1nnc2n(-c3ccccc3)c(=O)c3c4c(sc3n12)C[C@H](C)CC4,·,·,·,-19%,·
CCCCOC(=O)Nc1ccc(C)c(Cl)c1,41%,33*,57*,-22%[46.1 µM],?
